# EPAC2 ant val: validation of human EPAC2 antagonists. hit rate 1.7% among 16,000. EPAC2 Rap1B BODIPY-GDP exchange, fluorescence. Potency, µM (highest dose often 112 µM), inactives show at the top dose activity, negative = inhibition, hits mostly inhibitors. AID 1645886;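 also: 100% = activation by cAMP agonist control; nearly all actives have a fitted effect of over 40% in size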
#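 Normalized against a 6.5 mM cAMP agonist control, compounds were tested on 100 nM EPAC2 exchanging Rap1B-bound BODIPY-GDP (250 nM) for 50 uM GDP. Fluorescence drop (ex 480, em 540 nm) was tracked at room temperature over 30 min at 5-min intervals.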
# EPAC1 ag val: validation of human EPAC1 agonists; EPAC1 Rap1b BODIPY-GDP exchange, fluorescence; hit rate 1% among 16,000; Potency, µM, without a hit: max response, positive = active, usual class: activators; O95398; also: nearly all actives have a fitted effect of over 70% in size
# * hit, by the source's call; ? = inconclusive; ! = not confirmed by another sample; [ ] = another dose, or the depositor's remark. Shown are actives, neighbours in structure and some others; about 2.9% of the full set was active somewhere. Calls follow the shape of the dose curve; as a rule, active = well fitted curve in the direction sought with a large enough effect; inconclusive = small, poorly fitted or top-dose-only effect, or another doubt; inactive = no such curve, though single readings can be large; an effect the other way counts as inactive or inconclusive. Unless noted, % is scaled to controls: 0 for no effect and ±100 for the full control effect; potency is read from the fitted curve at half-maximal effect.
SMILES,EPAC2 ant val,EPAC1 ag val
COc1ccccc1CNc1nc(-c2cccc(C#N)c2)nc2ccccc12,-16.6%,100µM*
Cn1cccc1C(=O)N1CCC[C@@]2(CCN(c3cccc(-c4ccccc4)c3)C2)C1,-28.9%,16.9%
CN(Cc1ccco1)c1ncncc1-c1ccccc1Cl,5.2%,?
CCCc1nc(C(C)(C)O)c(C(=O)OCc2oc(=O)oc2C)n1Cc1ccc(-c2ccccc2-c2nn[nH]n2)cc1,-19.9%,-18.9%
CC(=O)c1ccc(F)c(-c2cc(C)cc3c2OC(CNC(=O)c2csc(C)n2)C3)c1 (stereo not drawn),-31.6%,8.3%
COc1ccc(C(=O)N2CCC3(CCCN(c4ccccc4)C3)CC2)cc1,-19.9%,-19.8%
c1ccc(-c2onc(-c3ccco3)c2-c2ccc3c(c2)OCO3)cc1,-17.8%,112µM*
COc1ccc2[nH]cc(CCNc3nc(-c4cccc(C#N)c4)nc4ccccc34)c2c1,-27.7%,112µM*
CC1=C(/C=C/C(C)=C/C=C/C(C)=C/C=C/C=C(C)/C=C/C=C(C)/C=C/C2=C(C)C[C@@H](O)CC2(C)C)C(C)(C)C[C@H](O)C1,27.7%,-24.1%
CC(C)(CO)Cc1cc(C(C)(C)C)c(O)c(C(C)(C)C)c1,56.2µM*!,4.4%
C[C@@H]1C[C@H]2[C@@H]3CCC4=CC(=O)C=C[C@]4(C)[C@@]3(F)[C@@H](O)C[C@]2(C)[C@@]1(O)C(=O)COC(=O)c1cccc(S(=O)(=O)O)c1,35.3%,7.7%
CC(C)(C=O)Cc1cc(C(C)(C)C)c(O)c(C(C)(C)C)c1,?,4.8%
COc1cc(-c2ccc(N=Nc3ccc4c(S(=O)(=O)O)cc(S(=O)(=O)O)c(N)c4c3O)c(OC)c2)ccc1N=Nc1ccc2c(S(=O)(=O)O)cc(S(=O)(=O)O)c(N)c2c1O,28.2µM*!,5.0%
Cc1cc2c(c(-c3nc4ccccc4s3)c1)OC(CNC(=O)CCc1cccnc1)C2 (stereo not drawn),?,16.6%
COc1ccccc1-c1nc(NCc2cccnc2)c2ccccc2n1,-13.5%,-20.6%
CCC(=O)OC1CCC2C3CCc4cc(O)ccc4C3CC[C@]12C (stereo partly drawn),39.8µM*,5.2%
COc1cccc(-c2nc(NCc3ccc(OC)cc3OC)c3ccccc3n2)c1,-21.1%,?
c1cnc2cc3c(cc2n1)[C@@H]1CNC[C@H]3C1,-2.5%,9.9%
COCCn1c(=O)c(-c2cccc(C#N)c2)nc2cnc(Oc3ccccc3)nc21,-20.1%,?
Cc1ccccc1C1(CC(=O)N2CCCC2c2nccs2)CC(=O)N(C2CCCC2)C1=O (stereo not drawn),-17.2%,-1.6%
Nc1ncnc2c1nc(Br)n2C1OC2COP(=O)(O)O[C@@H]2C1O (stereo partly drawn),1.26µM*,0.447µM*
NC(=O)OC[C@@H]1[C@H](NC(=O)/C(=N\OCC(=O)O)c2csc(N)n2)C(=O)N1S(=O)(=O)O,-22.8%,3.3%
COc1cc(OC)c(C(C)=O)c(O)c1C,-8.8%,-16.8%
O=C1CCN(Cc2ccccc2)CCN1[C@H](COc1ccccc1)Cc1ccccc1,79.4µM*,-6.9%
COc1ccc(S[C@@H](CCN2CC[C@H](C)CCC2=O)c2ccccc2)cc1,?,-30.9%
CC[C@@]1(O)C(=O)OCc2c1cc1n(c2=O)Cc2cc3c([N+](=O)[O-])cccc3nc2-1,-16.8%,6.2%
O=C(CCN1CCN(CCO)CC1)N1c2ccccc2Sc2ccc(C(F)(F)F)cc21,6.6%,13.3%
COC(=O)C1=C(C)NC(C)=C(C(=O)O[C@H]2CCN(Cc3ccccc3)C2)[C@H]1c1cccc([N+](=O)[O-])c1,-10.8%,?
Cc1noc(C)c1-c1nc(N(C)Cc2ccco2)c2ccccc2n1,20µM*,?
C[C@@H]1CCC(=O)N(CC[C@H](Oc2ccccc2)c2ccccc2)CC1,79.4µM*,-19.2%
